# Laboratory results from the OligoGym collection.
# Biological target: FEZ1
# Assay: pooled miR-30 sensor sort-seq; sequence = guide strand
# Details: shRNA
# Further: reference of the scale not given here.
row,Sequence,sensor-assay potency score (higher = more potent)
1,TGAACCTCAATAAGCACCGTGA,-0.29
2,TTGAAGCTGATTATTTCGGAAG,-0.859
3,ATTACTAGCACTAGAAGCCAAC,-1.45
4,TCAAACTCCAGCTCGTCCCGGC,0.386
5,TAGTCTTAAGAGTATAAGCTGT,-0.799
6,TTGCTCAGTGACCTCCTGCAGC,-0.806
7,TTGTCTGTCAGAGCATCCCAAA,-1.44
8,TGAACCATAGAAACACTGGGGC,0.345
9,TTCTCGTAAGGAATGACTGTGT,-0.149

# Biological target: FFAR2
# Assay: as above
# Details: shRNA
row,Sequence,sensor-assay potency score (higher = more potent)
1,TTGAGTGAACTGAACACCACGG,0.516
2,TCGTGTTCAAGTATTGAACGAT,-0.455
3,TTATCGGTGAAGTTCTCGTAGC,-0.593
4,TTCTCCTTGACCCACACCCCTG,-1.59
5,TCTCGTAGCAGGTAATTTCATT,-0.802
6,TAGCAGGTAATTTCATTGCCAC,-0.783
7,TAGATGCTGCTGTAGAAGCCAA,-0.865
8,TTTTTCTCTGGTGATACCCCAC,-0.286
9,TGAGTGAACTGAACACCACGGC,0.269
10,TCGGTGAAGTTCTCGTAGCAGG,-0.822
11,TAAGCCATGAGGATCAAGGAGC,-1.02
12,TTCATTGCCACTTCTGACCTGC,0.752

# Biological target: FGA
# Assay: as above
# Details: shRNA
row,Sequence,sensor-assay potency score (higher = more potent)
1,TAAGTCTTTGGCAATGACCTGT,0.441
2,TTTCTCTCCACTTCTCTAGCAA,0.384
3,AACATTTTTCTGCAGAAGCTGG,-0.95
4,TTGTAGTCTTGCCAGGTCCGGT,-0.917
5,TATTCTGTTTGTAAAATCTTGA,-0.477
6,TTGTAGAGAATCTCAACTGCTT,0.304
7,TTCTATGACTTTGCGCTTCAGG,-0.597
8,TTTAGCTACAGTACAAAGGATA,-0.909
9,TTGATTGACTTCATCAATCAAC,-0.764
10,TTAGGTTGTAGAGAATCTCAAC,-0.726
11,TCAAAGACTAATATGTCTCAGG,-0.257
12,TGTAGTTCCAGTCTTCATCAGA,-0.66
13,TAGACTTCTGCACAGTTCTCTT,-0.561
14,TATTGTTCTTCTGATATTCAAA,-1.2
15,TAACTCCATTCTCATCTGCGGC,-1.53
16,TAAATTGTTTGCTGTAACTTGA,-0.0308
17,TTCTGCACAGTTCTCTTCCCAC,-0.744
18,TTTTTCTATGACTTTGCGCTTC,-0.192
19,TAAAATTCAGTGATCCATCCAT,0.455
